KLF5 inhibitor = kruppel-like factor 5 inhibition | AID 1700 | 290,000 compounds, 0.23% hits | DLD-1 KLF5 promoter-luciferase reporter, luminescence | inhibition, % at 5 µM;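 active means inhibition above a per-plate limit of that plate's mean compound inhibition plus 3 SD, cut at about 60% in these data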;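 further: 0% = DMSO wells and 100% = LY294002 at 200 µM; higher means less KLF5 promoter-driven luciferase light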
Jurkat NFkB inh = lowers PMA/ionomycin-induced NF-kB signal in Jurkat cells. AID 435003. inhibition, % at 4 µM. PMA/ionomycin-induced NF-kB luciferase reporter, luminescence. 330,000 compounds, 0.53% hits; in the data active means inhibition above about 50%
697 NFkB inh = inhibitors of the PMA/ionomycin-induced NF-kB reporter in 697 B cells; 697 B-cell NF-kB luciferase reporter, 16 h; inhibition, % at 4 µM; 330,000 compounds, 0.33% hits; in the data active means inhibition above about 35%
TMEM16A inh = mouse TMEM16A channel inhibition, primary screen. Q8BHY3. HEK293 TMEM16A/YFP iodide influx fluorescence, ionomycin. normalized B-score (activity score, 25-100; higher = stronger inhibition) at 10 µM. 310,000 compounds, 1.2% hits;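 active means ratio plate-corrected score three or more library SD toward inhibition, starting fluorescence score within five deviations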;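 further: score derived from kinetic fluorescence span divided by baseline fluorescence per well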
Target sequence (Q8BHY3 whole entry, looked up): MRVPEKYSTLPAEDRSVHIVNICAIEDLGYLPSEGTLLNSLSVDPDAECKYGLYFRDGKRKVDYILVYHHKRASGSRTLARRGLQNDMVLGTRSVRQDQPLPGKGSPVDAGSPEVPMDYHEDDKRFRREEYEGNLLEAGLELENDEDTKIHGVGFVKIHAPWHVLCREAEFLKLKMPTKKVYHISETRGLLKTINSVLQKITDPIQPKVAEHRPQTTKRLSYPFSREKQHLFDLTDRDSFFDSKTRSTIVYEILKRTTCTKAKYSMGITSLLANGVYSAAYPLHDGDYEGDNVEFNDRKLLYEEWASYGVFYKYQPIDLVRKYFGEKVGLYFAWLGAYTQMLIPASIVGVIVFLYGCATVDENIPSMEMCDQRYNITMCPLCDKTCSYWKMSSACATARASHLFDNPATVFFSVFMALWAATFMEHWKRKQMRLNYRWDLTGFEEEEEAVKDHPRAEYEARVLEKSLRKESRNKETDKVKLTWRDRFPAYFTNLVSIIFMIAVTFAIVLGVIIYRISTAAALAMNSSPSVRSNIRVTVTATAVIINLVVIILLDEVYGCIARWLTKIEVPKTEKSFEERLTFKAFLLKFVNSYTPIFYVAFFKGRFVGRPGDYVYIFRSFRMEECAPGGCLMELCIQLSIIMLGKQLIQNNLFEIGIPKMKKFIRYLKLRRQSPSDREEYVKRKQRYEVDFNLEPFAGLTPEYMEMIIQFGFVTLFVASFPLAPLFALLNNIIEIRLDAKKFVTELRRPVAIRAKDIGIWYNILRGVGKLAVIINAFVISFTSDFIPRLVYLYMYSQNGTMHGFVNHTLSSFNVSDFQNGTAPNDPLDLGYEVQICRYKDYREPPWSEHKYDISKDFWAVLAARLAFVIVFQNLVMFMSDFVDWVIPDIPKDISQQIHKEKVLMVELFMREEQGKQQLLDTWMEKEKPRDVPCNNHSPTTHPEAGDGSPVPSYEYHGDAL
TMEM16A act = activators or potentiators of mouse TMEM16A chloride channel | Q8BHY3 | HEK293 TMEM16A/YFP-H148Q/I152L, iodide quench fluorescence; active compounds read low | B-score at 10 µM | 340,000 compounds, 0.3% hits | AID 623877;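 active means fluorescence-ratio B-score plate-corrected deviation score at least 3 library SD below zero, with starting fluorescence score within 5 deviations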;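 further: channel opened by trigger with iodide after compound preincubation; score built on the fluorescence ratio of max minus min over baseline; more negative score means more quench and so TMEM16A activation or potentiation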
aSyn 5UTR inh = MLPCN primary screen, SNCA 5' untranslated region; alpha-synuclein 5'UTR reporter, inhibitor activity; inhibition, % (tested at 7.5 µM); 300,000 compounds, 0.82% hits; AID 1813; in the data active means inhibition above about 60%;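 further: H4 neuroglioblastoma cells stably carrying SNCA 5'UTR luciferase fusion; 0% = DMSO wells and 100% = positive control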
The depositor's hits bear a star. An excerpt weighted towards active compounds, which were near 2.5% of everything screened.

`COC(=O)c1ccccc1NS(C)(=O)=O` gave Jurkat NFkB inh 4.9, 697 NFkB inh 4.0 and TMEM16A act inactive.
Screening COc1cccc(Nc2nc(-c3sc(C)nc3C)cs2)c1 returned KLF5 inhibitor -107.9, Jurkat NFkB inh -42.1, 697 NFkB inh -43.1, TMEM16A inh inactive, TMEM16A act inactive and aSyn 5UTR inh -103.2.
Screening COc1ccc(C(NC(=O)c2cccnc2)c2cc(Cl)c3cccnc3c2O)cc1OC (stereo unspecified) returned KLF5 inhibitor 0.5, Jurkat NFkB inh -4.3, 697 NFkB inh 1.6, TMEM16A inh inactive, TMEM16A act inactive and aSyn 5UTR inh 75.9*.
Screening CC(C)=CC1C(C(=O)Nc2ccc(S(=O)(=O)N3CCOCC3)cc2)C1(C)C (stereo unspecified) returned Jurkat NFkB inh 5.5, 697 NFkB inh -37.1, TMEM16A inh inactive, TMEM16A act -4.88* and aSyn 5UTR inh 6.4.
For Cc1ccc(S(=O)(=O)CC(=O)Nc2ccccn2)cc1 the results were KLF5 inhibitor -11.6, Jurkat NFkB inh 14.0, 697 NFkB inh 13.6, TMEM16A inh inactive, TMEM16A act inactive and aSyn 5UTR inh 13.1.
Screening CC(=O)Nc1ccc(SCCN2CC[C@@H](C(C)(C)C)CCC2=O)cc1 returned Jurkat NFkB inh 11.3, 697 NFkB inh 0.4 and TMEM16A act inactive.
Screening COc1cc(C(=O)NCc2ccco2)cc(OC)c1OC returned KLF5 inhibitor -6.3, Jurkat NFkB inh 1.0, 697 NFkB inh 5.6, TMEM16A inh inactive, TMEM16A act -24.5* and aSyn 5UTR inh 7.6.
`S=C(NCCCc1ccccc1)Nc1ccc(Cl)cc1` gave KLF5 inhibitor -15.2, Jurkat NFkB inh 3.7, 697 NFkB inh -10.8, TMEM16A inh 100*, TMEM16A act -6.31* and aSyn 5UTR inh -11.5.
COc1cccc(CC(=O)Nc2ccc3c(c2)OC2(CCCC2)O3)c1 was read as Jurkat NFkB inh -28.3, 697 NFkB inh -33.2 and TMEM16A act inactive.
For CCc1ccc(/C=C2/SC(=S)N(CCCC(=O)Nc3ccccc3C(=O)O)C2=O)cc1 the results were KLF5 inhibitor 0.6, Jurkat NFkB inh 3.4, 697 NFkB inh 8.0, TMEM16A inh 100*, TMEM16A act inactive and aSyn 5UTR inh 46.8.
Screening CCN1C(=O)C(=O)N(Cc2ccc(OC)c(F)c2)C1=O returned KLF5 inhibitor -12.6, Jurkat NFkB inh 10.3, 697 NFkB inh 0.9, TMEM16A inh inactive, TMEM16A act inactive and aSyn 5UTR inh -23.3.
`Cc1cc(C)cc(NC(=S)N(Cc2ccc(Br)cc2)Cc2ccc(C(=O)O)cc2)c1` gave KLF5 inhibitor -35.6, Jurkat NFkB inh 12.0, 697 NFkB inh 10.0, TMEM16A inh 25*, TMEM16A act inactive and aSyn 5UTR inh 19.1.
O=C(CCCOc1ccc(Cl)cc1Cl)N1CCCc2ccccc21 was read as KLF5 inhibitor -32.5, Jurkat NFkB inh -32.8, 697 NFkB inh -20.3, TMEM16A inh 100*, TMEM16A act inactive and aSyn 5UTR inh 1.3.
Screening CC(=O)Oc1cc2c3c(c1)/C(=C1/SC(=S)NC1=O)C(=O)N3C(C)(C)C=C2C returned KLF5 inhibitor 13.5, Jurkat NFkB inh -11.2, 697 NFkB inh -12.8, TMEM16A inh 100*, TMEM16A act inactive and aSyn 5UTR inh -3.5.
Screening Clc1c(CSc2nc3ccccc3o2)nc2ccccn12 returned KLF5 inhibitor -129.8, Jurkat NFkB inh -92.6, 697 NFkB inh -245.5, TMEM16A inh inactive, TMEM16A act -21.2* and aSyn 5UTR inh -117.0.
For C=CCNC(=O)c1ccc(Cn2c(=S)[nH]c3cc4c(cc3c2=O)OCO4)cc1 the results were KLF5 inhibitor -7.6, Jurkat NFkB inh 0.4, 697 NFkB inh -7.9, TMEM16A inh inactive, TMEM16A act inactive and aSyn 5UTR inh -7.5.
Screening CC(O)CN1CCN(C(=O)CN2C(=O)NC(c3ccccc3)(c3ccccc3)C2=O)CC1 (stereo unspecified) returned KLF5 inhibitor -0.4, Jurkat NFkB inh 0.6, 697 NFkB inh 3.9, TMEM16A inh inactive, TMEM16A act inactive and aSyn 5UTR inh 3.1.
For Oc1ccc(-c2csc(NCc3ccco3)n2)cc1 the results were KLF5 inhibitor -40.8, Jurkat NFkB inh -74.7, 697 NFkB inh -21.3, TMEM16A inh inactive, TMEM16A act inactive and aSyn 5UTR inh -176.9.
`Cc1c(O)c(=O)ccn1Cc1ccccc1` gave KLF5 inhibitor -9.5, Jurkat NFkB inh 3.9, 697 NFkB inh 14.3, TMEM16A inh inactive, TMEM16A act inactive and aSyn 5UTR inh 68.1*.
Screening Cc1ccc(S(=O)(=O)/N=C2/NC(=O)/C(=C/c3ccccc3)S2)cc1 returned KLF5 inhibitor -20.1, Jurkat NFkB inh 8.0, 697 NFkB inh 16.9, TMEM16A inh 100*, TMEM16A act inactive and aSyn 5UTR inh 3.8.
Cc1ccc(NC(=O)CN(C)C(=O)c2cccc(-n3cccc3)c2)cc1 was read as Jurkat NFkB inh 1.9, 697 NFkB inh -11.8 and TMEM16A act inactive.
COc1ccc(Cl)cc1NC(=S)NCCc1ccc(S(N)(=O)=O)cc1 was read as KLF5 inhibitor -5.2, Jurkat NFkB inh 10.7, 697 NFkB inh 20.1, TMEM16A inh inactive, TMEM16A act -6.17* and aSyn 5UTR inh 5.9.
For CSc1nnc2c3ccccc3n(Cc3ccccc3)c2n1 the results were KLF5 inhibitor 11.9, Jurkat NFkB inh -9.3, 697 NFkB inh -12.7, TMEM16A inh inactive, TMEM16A act inactive and aSyn 5UTR inh 37.2.
Cc1[nH]nc2c1-c1nc3ccccc3nc1C(C)(C)C2 was read as KLF5 inhibitor 19.4, Jurkat NFkB inh -15.3, 697 NFkB inh -12.6, TMEM16A inh 25*, TMEM16A act inactive and aSyn 5UTR inh 17.0.
COc1cccc(OCC(=O)NNC(=S)Nc2ccc(Cl)cc2Cl)c1 was read as KLF5 inhibitor -7.7, Jurkat NFkB inh 20.3, 697 NFkB inh 12.8, TMEM16A inh 100*, TMEM16A act inactive and aSyn 5UTR inh 0.9.
O=C(NNc1nc(-c2ccc(F)cc2)cs1)c1ccccc1 was read as KLF5 inhibitor 2.0, Jurkat NFkB inh -18.9, 697 NFkB inh -12.6, TMEM16A inh inactive, TMEM16A act inactive and aSyn 5UTR inh 90.4*.
For CC(C)(C)C(=O)Nc1nc(-c2ccccc2)ns1 the results were KLF5 inhibitor -182.5, Jurkat NFkB inh -104.0, 697 NFkB inh -228.2, TMEM16A inh inactive, TMEM16A act inactive and aSyn 5UTR inh -145.6.
Screening CC(=O)Nc1ccc(Nc2nc(-c3c(C)nc4ccccn34)cs2)cc1 returned Jurkat NFkB inh 40.5, 697 NFkB inh -58.6, TMEM16A inh inactive, TMEM16A act inactive and aSyn 5UTR inh 86.6*.
For Cc1ccc2oc(-c3cccc(N)c3)nc2c1 the results were KLF5 inhibitor -32.3, Jurkat NFkB inh -95.7, 697 NFkB inh -138.9, TMEM16A inh inactive, TMEM16A act inactive and aSyn 5UTR inh -5.0.
